± gives the standard deviation of the averaged measurements.
compound: CCC1CCC(=O)O1 [γ-hexalactone]; assay: control-subtracted net OSN firing rate; higher = stronger neuronal activation; conditions: odorant dilution (vol/vol): 1/100
Description: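 Single sensillum recordings from olfactory sensory neurons. The neurons sit in the maxillary palp or antennal sensilla of D. melanogaster (wild type, mutants, or at1 empty-neuron lines expressing Or42a homologs or the A181D S307P mutant) and of four Scaptomyza species. Each odorant was given as a 1 s pulse from 20 µl loaded on filter paper at 1:100 vol/vol, diluted in mineral oil (γ-hexalactone in DMSO). Spikes were counted in a 0.5 s window starting 0.2 s after onset, background was subtracted, the count was doubled, and the mean solvent-control response was subtracted.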

Canton-S at1 and Or67dGal4, UAS-Sfla Or42a2 at1 are within error of each other in “control-subtracted net OSN firing rate” value: -2 ± 5.5 spikes/s for the first, -3.14 ± 2.5 spikes/s for the second.

Compared with Canton-S ab5a, Or67dGal4; UAS-SflaOr42a4 at1 is higher in “control-subtracted net OSN firing rate” value: 6.2 ± 8.2 spikes/s for the first, 50.9 ± 14 spikes/s for the second.

First: Canton-S ab2a
Second: Or67dGal4, UAS-Sfla Or42a3/+ at1
The “control-subtracted net OSN firing rate” value of the first is lower: -6.29 ± 11 spikes/s for the first, 34 ± 6.2 spikes/s for the second.

Canton-S ab1c and Or67dGal4, UAS-Sfla Or42a4/+ at1 are within error of each other in “control-subtracted net OSN firing rate” value: 1.5 ± 4.2 spikes/s for the first, 3.43 ± 6.4 spikes/s for the second.

Reference: the supplement of paper PMC11482750
